# Data published in PubChem BioAssay.
# Where “and” joins values, the source holds several entries; their conditions need not be identical. Equal values may be shown once. Calls of active or inactive are those of the source. Unless noted, no rule for the calls is given here.
# Legend:
# [1] = liver-stage malaria parasite load reduction – cell-based, known kinase inhibitor set, luminescence, hepatoma host viability (AID 624392); settings: Plasmodium liver stage in hepatoma cells, luciferase luminescence, concentration not given here; liver cell % of control: measured here: host liver cell viability; parasite % of control: stronger effect = lower value;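 also: infected cells incubated roughly two days before readout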
# [2] = growth inhibition, single agents and combos, LFS_MB_1R, cell-based, cisplatin or BGB combos, synergistic combos for chromothripsis tumors (AID 1671452; in the data active = inhibition above about 80%;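 also: cells exposed for 96 hours before readout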); settings: LFS_MB_1R medulloblastoma cells, stronger effect = higher value
# [3] = growth inhibition, single agents and combos, CRL2098, cell-based, BGB or cisplatin IC20 combos, synergistic combos for chromothripsis tumors (AID 1671454; in the data active = inhibition above about 80%;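 also: cells exposed for 96 h before readout; 0% = vehicle DMSO and 100% = killing by high DMSO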); settings: CRL2098 osteosarcoma cells, drug combinations, stronger effect = higher value
# [4] = growth inhibition, single agents and combos, HD-MB03, cell-based, BGB or cisplatin IC20 combos, synergistic combos for chromothripsis tumors (AID 1671455; in the data active = inhibition above about 83%;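 also: 0% = vehicle DMSO and 100% = high DMSO as cytotoxic control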); settings: HD-MB03 medulloblastoma cells, stronger effect = higher value
# [5] = growth inhibition, single agents and combos, UWB1.289, cell-based, BGB or cisplatin combos, synergistic combos for chromothripsis tumors (AID 1671456; in the data active = inhibition above about 80%;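 also: cells exposed to compound for four days; 0% = vehicle DMSO and 100% = killing by high DMSO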); settings: UWB1.289 ovarian carcinoma cells, stronger effect = higher value
# [6] = growth inhibition, single agents and combos, LFS_MB_2R, cell-based, cisplatin combos, synergistic combos for chromothripsis tumors (AID 1671457; in the data active = inhibition above about 80%;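 also: cells exposed to compound for four days before readout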); settings: LFS_MB_2R medulloblastoma cells, stronger effect = higher value
# [7] = UWB1.289_BRCA1 ovarian cancer growth, cell-based, BGB or cisplatin combinations (AID 1671459; in the data active = inhibition above about 80%); settings: UWB1.289 BRCA1 ovarian carcinoma, drug combinations, stronger effect = higher value
# [8] = drug combination toxicity in non-malignant astrocytes – cell-based, BGB or cisplatin IC20 combos, cytotoxicity control for chromothriptic childhood tumor combination screen (AID 1671460; in the data active = inhibition above about 80%;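 also: cells exposed to compounds for 96 hours before viability readout; 0% = vehicle and 100% = killing control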); settings: Human astrocytes, viability inhibition, drug combinations, at 0.5 µM, stronger effect = higher value
# [9] = CRL1545 cell growth, single agent and combined, cisplatin and BGB IC20 combos (AID 1671464; in the data active = inhibition above about 80%;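 also: cells exposed to compound for 96 hours before readout; 0% = vehicle DMSO and 100% = high DMSO killing control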); settings: CRL1545 osteosarcoma cells, stronger effect = higher value
# [10] = compounds altering circadian rhythm period length – cell-based, LOPAC library, luminescence reporter (AID 2774); settings: circadian reporter cells, at 7 µM, actives lie on both sides;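 also: values are relative to mean of DMSO wells on each plate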
# [11] = test system: Hepatitis C virus NS3 helicase; assay: blockers of NS3h binding to ssDNA – biochemical, fluorescence polarization, LOPAC1280 library, primary screen (AID 687035; in the data active = inhibition above about 37%); settings: Purified HCV NS3 helicase, Cy5-dT15 ssDNA binding fluorescence polarization; stronger effect = higher value; concentration not given here
# [12] = compounds altering Cy5-DNA-NS3h complex signal – biochemical, LOPAC1280, artefact control for HCV NS3 helicase inhibitor project (AID 687037); settings: Cy5-DNA-NS3h complex fluorescence interference counterscreen
# [13] = blockers of cellular phospholipid synthesis – cell-based, LOPAC library, screen 4, primary screen (AID 1347384); settings: animal cells, phospholipid biosynthesis inhibition screen; at 10 µM
# [14] = galactose survival enhancers in mitochondrial complex I cybrids – cell-based, galactose medium, ATP luminescence, primary screen (AID 1645843;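 active = z-score of at least 1.8 in each of two replicates, scored against plate mean and spread of sample wells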;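 also: positive z means more ATP and so rescue of galactose-driven cybrid death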); settings: complex I mutant cybrid cells, 72 h, stronger effect = higher value
# [15] = target: NAD(+) hydrolase SARM1 (Homo sapiens) (UniProt Q6SZW1); assay: blocking NAD cleavage by SARM1 SAM-TIR – cell lysate, NAD-Glo luminescence (AID 1508614;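 active = compound whose remaining NAD level is above about 45 nM, limit read from the data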;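 also: higher remaining NAD means stronger inhibition of SARM1 NADase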); settings: SAM-TIR HEK293T lysate NADase, at 1 µM, stronger effect = higher value
# [16] = compounds altering viability of human ES cells (AID 493140); settings: human embryonic stem cell survival screen; stronger effect = higher value;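 also: cells exposed to compounds for four days before counting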
# [17] = P. berghei load reduction in hepatocytes – cell-based, HepG2, luciferase luminescence, HepG2 viability, primary screen (AID 624349; in the data active = parasite load remaining mostly below about 12%, no sharp cut-off; inactive = mostly above about 10%;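 also: 100% = mean of DMSO negative control wells on the same plate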); settings: P. berghei liver stage in HepG2, luciferase luminescence, concentration not given here; parasite load remaining: stronger effect = lower value; viability: measured here: HepG2 viability without parasites
# [18] = target: Mitogen-activated protein kinase 7 (Homo sapiens) (UniProt Q13164); assay: Gal4-ERK5 driven luciferase induction – cell-based, HTS, primary screen (AID 1508626;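 active = luciferase signal above three times the same-plate solvent-only control wells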;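 also: luciferase driven by Gal4-ERK5 fusion binding five Gal4 sites before minimal TATA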); settings: HeLa Gal4-ERK5 transactivation, 18 h, at 5 µM, stronger effect = higher value
# [19] = measured here: combination with BGB IC40, at 0.05 µM
# [20] = measured here: combination with cisplatin, at 0.5 µM
# [21] = measured here: combination with cisplatin, at 5 µM
# [22] = measured here: combination with BGB at IC20, at 0.5 µM
# [23] = measured here: combination with cisplatin at IC20, at 0.5 µM
# [24] = measured here: combo with BGB at IC20, at 0.5 µM
# [25] = measured here: combo with cisplatin at IC20, at 0.5 µM
# [26] = measured here: inhibition with BGB combination, at 0.05 µM
# [27] = measured here: inhibition with cisplatin combination, at 0.05 µM
# [28] = BGB combination, concentration series, at 5 µM
# [29] = cisplatin combination, concentration series, at 5 µM
# [30] = measured here: combo with BGB IC20
# [31] = measured here: combo with cisplatin IC20
# [32] = measured here: with BGB IC20 combination, at 0.5 µM
# [33] = measured here: with cisplatin IC20 combination, at 0.5 µM
# Chain of NAD(+) hydrolase SARM1 (Homo sapiens) (Q6SZW1 whole entry, looked up): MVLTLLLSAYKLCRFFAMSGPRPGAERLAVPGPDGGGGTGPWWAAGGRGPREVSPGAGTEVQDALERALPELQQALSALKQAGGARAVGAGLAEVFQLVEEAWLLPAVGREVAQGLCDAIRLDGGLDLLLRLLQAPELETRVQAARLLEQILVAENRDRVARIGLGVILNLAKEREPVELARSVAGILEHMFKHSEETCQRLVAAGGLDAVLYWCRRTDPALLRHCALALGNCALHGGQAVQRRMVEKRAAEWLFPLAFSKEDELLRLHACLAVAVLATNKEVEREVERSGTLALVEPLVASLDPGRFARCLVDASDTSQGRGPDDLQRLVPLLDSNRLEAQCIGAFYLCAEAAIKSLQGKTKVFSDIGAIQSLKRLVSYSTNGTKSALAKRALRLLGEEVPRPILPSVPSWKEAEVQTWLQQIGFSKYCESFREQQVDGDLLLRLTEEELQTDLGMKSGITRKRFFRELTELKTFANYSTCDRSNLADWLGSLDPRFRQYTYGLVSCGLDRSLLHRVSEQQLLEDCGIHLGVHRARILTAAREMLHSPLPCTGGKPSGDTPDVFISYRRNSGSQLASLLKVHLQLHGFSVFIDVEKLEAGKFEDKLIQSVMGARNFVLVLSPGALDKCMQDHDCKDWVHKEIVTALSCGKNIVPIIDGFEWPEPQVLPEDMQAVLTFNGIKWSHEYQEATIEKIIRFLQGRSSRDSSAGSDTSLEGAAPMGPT
# Chain of Mitogen-activated protein kinase 7 (Homo sapiens) (Q13164 whole entry, looked up, the tested form may be a part): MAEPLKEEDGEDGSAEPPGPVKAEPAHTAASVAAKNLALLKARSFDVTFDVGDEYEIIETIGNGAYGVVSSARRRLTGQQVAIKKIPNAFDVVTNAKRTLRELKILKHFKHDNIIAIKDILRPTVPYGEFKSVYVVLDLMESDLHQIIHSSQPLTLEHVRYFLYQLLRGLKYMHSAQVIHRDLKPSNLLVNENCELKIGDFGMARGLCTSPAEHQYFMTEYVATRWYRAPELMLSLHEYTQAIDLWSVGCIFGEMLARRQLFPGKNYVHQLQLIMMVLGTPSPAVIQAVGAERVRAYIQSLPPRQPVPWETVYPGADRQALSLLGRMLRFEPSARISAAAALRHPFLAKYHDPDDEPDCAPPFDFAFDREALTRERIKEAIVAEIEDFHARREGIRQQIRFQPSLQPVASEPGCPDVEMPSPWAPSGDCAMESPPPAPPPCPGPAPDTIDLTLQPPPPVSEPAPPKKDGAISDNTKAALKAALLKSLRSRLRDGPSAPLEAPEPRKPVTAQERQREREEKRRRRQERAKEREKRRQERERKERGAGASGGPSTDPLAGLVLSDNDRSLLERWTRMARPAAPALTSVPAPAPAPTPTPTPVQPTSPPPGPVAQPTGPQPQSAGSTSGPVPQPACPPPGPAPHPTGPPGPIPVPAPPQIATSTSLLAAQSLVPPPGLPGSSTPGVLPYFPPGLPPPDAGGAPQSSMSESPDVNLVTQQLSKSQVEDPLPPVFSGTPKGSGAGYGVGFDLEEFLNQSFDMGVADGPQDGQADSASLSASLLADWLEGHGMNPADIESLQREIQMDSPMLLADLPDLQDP
structure (smiles),measurement,setting,value
c1cc(OCCN2CCCCC2)cc(-c2n[nH]c3ccc(-c4ncn[nH]4)cc23)c1,liver cell % of control,[1],77.7% and 82.4% and 94%
same,parasite % of control,[1],63.2% (inactive) and 149% (inactive) and 87% (inactive)
CCCCc1nc2cc(/C=C/C(=O)NO)ccc2n1CCN(CC)CC,inhibition,[2]; at 0.5 µM,31% (inactive)
same,inhibition,[2]; [19],-30.9%
same,inhibition,[2]; [20],45.7%
same,inhibition,[2]; [21],97.5%
same,inhibition,[3]; at 0.5 µM,-2.27% (inactive)
same,inhibition,[3]; [22],-16.1%
same,inhibition,[3]; [23],1.66%
same,inhibition,[4]; at 0.5 µM,93.3% (active)
same,inhibition,[4]; [24],95.7%
same,inhibition,[4]; [25],99.3%
same,inhibition,[5]; at 0.5 µM,46.9% (inactive)
same,inhibition,[5]; [26],11.6%
same,inhibition,[5]; [27],0.198%
same,inhibition,[6]; at 0.5 µM,26.1% (inactive)
same,inhibition,[6]; [20],56.5%
same,inhibition,[6]; [21],98.1%
same,inhibition,[7]; [28],115%
same,inhibition,[7]; at 0.5 µM,51.5% (inactive)
same,inhibition,[7]; [29],127%
same,inhibition,[8],41.3% (inactive)
same,inhibition,[8]; [30],44.4%
same,inhibition,[8]; [31],26%
same,inhibition,[9]; at 0.5 µM,81.5% (active)
same,inhibition,[9]; [32],67.7%
same,inhibition,[9]; [33],88.2%
same,inhibition,"[9]; single agent, at 0.05 µM",-14.8%
same,inhibition,"[9]; single agent, at 5 µM",93.1%
COc1ccccc1N1CCN(CCN(C(=O)C2CCCCC2)c2ccccn2)CC1,period change,[10],-0.085 h (inactive)
same,inhibition,[11],-3% (inactive)
same,fluorescence ratio (interference),[12],1 (inactive)
same,outcome,[13],inactive
same,z-score,[14],-1.04 (inactive)
C[Se]CCC(N)C(=O)O (configuration not stated),remaining NAD,[15],10 nM (inactive)
CO[C@H]1/C=C/O[C@@]2(C)Oc3c(C)c(O)c4c(O)c(c(/C=N/N5CCN(C)CC5)c(O)c4c3C2=O)NC(=O)/C(C)=C\C=C\[C@H](C)[C@H](O)[C@@H](C)[C@@H](O)[C@@H](C)[C@H](OC(C)=O)[C@@H]1C,survival,[16],9.5 (inactive)
same,parasite load remaining,[17],95.1% (inactive) and 71.6% (inactive) and 41.3% (inactive)
same,viability,[17],99.1% and 71.9% and 96.5%
same,remaining NAD,[15],10 nM (inactive)
same,luciferase signal,[18],44 AU (inactive)
same,z-score,[14],1.12 (inactive)
Cc1nc(N)ncc1-c1nc(N2CCOCC2)c2sc(C(C)(C)O)cc2n1,liver cell % of control,[1],78.4% and 78.6% and 93.7%
same,parasite % of control,[1],406% (inactive) and 544% (inactive) and 660% (inactive)
COc1nccc(-c2c(-c3ccc(F)cc3)ncn2C2CCNCC2)n1,liver cell % of control,[1],89.2% and 92.3% and 100%
same,parasite % of control,[1],45.1% (inactive) and 35% (inactive) and 41.5% (inactive)
Cc1ccc(C(=O)Nc2cccc(C(F)(F)F)c2)cc1-c1ccc2nc(NCCN3CCOCC3)ncc2c1,liver cell % of control,[1],51.5% and 76.3% and 85.2%
same,parasite % of control,[1],60.4% (inactive) and 252% (inactive) and 87.5% (inactive)
Clc1ccc2c(N3CCN(CCCN4CCN(c5ccnc6cc(Cl)ccc56)CC4)CC3)ccnc2c1,z-score,[14],-0.6 (inactive)
CC1(C)O[C@@H]2C[C@H]3[C@@H]4CCC5=CC(=O)C=C[C@]5(C)[C@H]4[C@@H](O)C[C@]3(C)[C@]2(C(=O)CO)O1,remaining NAD,[15],10 nM (inactive)
same,luciferase signal,[18],172 AU (inactive)
CN(C)Cc1c(C(=O)NCCOc2ccc(C(=O)NO)cc2)oc2ccccc12,inhibition,[2]; at 0.5 µM,45.6% (inactive)
same,inhibition,[2]; [19],-17%
same,inhibition,[2]; [20],62.1%
same,inhibition,[2]; [21],98.2%
same,inhibition,[3]; at 0.5 µM,25.5% (inactive)
same,inhibition,[3]; [22],32.6%
same,inhibition,[3]; [23],21.9%
same,inhibition,[4]; at 0.5 µM,99.3% (active)
same,inhibition,[4]; [24],99.1%
same,inhibition,[4]; [25],99.5%
same,inhibition,[5]; at 0.5 µM,49.7% (inactive)
same,inhibition,[5]; [26],11.1%
same,inhibition,[5]; [27],27.1%
same,inhibition,[6]; at 0.5 µM,51.5% (inactive)
same,inhibition,[6]; [20],71.4%
same,inhibition,[6]; [21],106%
same,inhibition,[7]; [28],111%
same,inhibition,[7]; at 0.5 µM,59.3% (inactive)
same,inhibition,[7]; [29],125%
same,inhibition,[8],49.9% (inactive)
same,inhibition,[8]; [30],45%
same,inhibition,[8]; [31],44%
same,inhibition,[9]; at 0.5 µM,80.7% (active)
same,inhibition,[9]; [32],78.9%
same,inhibition,[9]; [33],81.1%
same,inhibition,"[9]; single agent, at 0.05 µM",38.5%
same,inhibition,"[9]; single agent, at 5 µM",96.4%
